Screening results deposited in PubChem by National Center for Advancing Translational Sciences (NCATS).
KB-3-1 tox = qHTS assay for MDR1-selective chemotherapeutics: Primary screen using the parental adenocarcinoma cell KB-3-1; Potency, µM (top dose mostly 46.1 µM), actives largely listed as cytotoxic; 400,000 compounds, 1.4% hits; KB-3-1 viability, CellTiter-Glo ATP luminescence, 72 h; also: % is scaled to controls: 0 for no effect and ±100 for the full control effect; nearly all actives have a fitted effect of over 60% in size
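Multi-concentration cytotoxicity screen in KB-3-1 cells grown in DMEM lacking phenol red with 10% FBS. After 72 h at 37 °C with compound, ATP-dependent luminescence was recorded.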
SW480 rerep = A quantitative high throughput screen for small molecules that induce DNA re-replication in SW480 colon adenocarcinoma cells; SW480 DNA re-replication, Hoechst DNA content imaging, 48 h; Potency, µM (highest dose often 46.1 µM), without a hit: at the highest dose re-replication activation, usual class: activators; 340,000 compounds, 1.8% hits; AID 624297, 2012; also: % of control where 0% means no effect; nearly all actives have a fitted effect of over 55% in size
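Quantitative HTS format with DMSO vehicle controls; 48 hr drug incubation at 37 C, then 40 min Hoechst staining and scanning imager measurement at 405 nm excitation.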
KB-V1 cytotox = qHTS assay for MDR1-selective chemotherapeutics: Primary screen using the drug-selected MDR subline cells KB-V1; KB-V1 MDR cells viability, CellTiter-Glo, 72 h; Potency, µM (doses to about 46.1 µM), hits mostly cytotoxic; 400,000 compounds, 3.4% hits; also: % is scaled to controls: 0 for no effect and ±100 for the full control effect; nearly all actives have a fitted effect of over 60% in size
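KB-V1, DMEM (no phenol red) + 10% FBS; cpd pin-transferred, titration series; 72 h, 37 degrees C; CellTiter-Glo, luminescence. Data normalized, curve-fit.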
ELG1 DNA repair = qHTS screen for small molecules that inhibit ELG1-dependent DNA repair in human embryonic kidney (HEK293T) cells expressing luciferase-tagged ELG1. 330,000 compounds, 2.3% hits. Potency, µM (doses to about 46.1 µM), for the others: top-dose activity change, negative = inhibition, most hits filed as inhibitors. HEK293T ELG1-luciferase reporter, luminescence, 16 h; DNA damage induced by 5-fluorouridine; also: % is scaled to controls: 0 for no effect and ±100 for the full control effect; nearly all actives have a fitted effect of over 55% in size
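In this reporter screen, reduction of luminescence relative to DMSO vehicle indicated activity. Compounds and 5-fluorouridine were added together to 2,000 cells per well, incubated for 16 hr at 37 °C, then developed with ONE-Glo.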
MCF10A rerep = A quantitative high throughput screen for small molecules that induce DNA re-replication in MCF 10a normal breast cells. MCF 10A DNA re-replication, Hoechst nuclear intensity, 48 h. Potency, µM (series often up to 46.1 µM), inactives show at the highest dose activity, positive = re-replication, hits mostly activators. 350,000 compounds, 2.9% hits; also: % of control where 0% means no effect; nearly all actives have a fitted effect of over 50% in size
* marks the source's active call; other numbers are inactive results; i = inactive; ? = inconclusive; . = no result shown. An excerpt weighted towards active compounds, which were near 8.1% of everything screened. Calls follow the shape of the dose curve; as a rule, active = well fitted curve in the direction sought with a large enough effect; inconclusive = small, poorly fitted or top-dose-only effect, or another doubt; inactive = no such curve, though single readings can be large; an effect the other way counts as inactive or inconclusive. Potency is read from the fitted curve at half-maximal effect.

SMILES	KB-3-1 tox	SW480 rerep	KB-V1 cytotox	ELG1 DNA repair	MCF10A rerep
CCOC(=O)C1=C(CSc2nc3c(cc2C#N)CN(C)CC3)OC(N)=C(C#N)C1c1ccncc1 (stereo not drawn)	i	?	i	-6%	?
CCOc1ccc(N2CC(C(=O)NC3CCSC3=O)CC2=O)cc1 (stereo not drawn)	i	?	i	-9%	-1%
COC(=O)[C@@]12C[C@@H](CC(=O)NCCCN3CCCC3=O)C(=O)N(Cc3cccc4ccccc34)C1=CCC(C)(C)C2	i	.	i	.	.
[O-][N+](=Cc1c(Cl)cccc1Cl)CC1(O)CCCCC1	i	.	i	.	.
COc1cc([N+](=O)[O-])ccc1NC(=O)CN1CCc2cc(OC)c(OC)cc2C1	i	-1%	i	?	-7%
COc1ccccc1CNC(=O)c1cc(C2CC2)nc2c1cnn2C(C)C	i	9%	2.9µM*	-19%	?
CCC(C)NC(=O)C1CCN(c2nc(C)cc(C)n2)CC1 (stereo not drawn)	i	-10%	?	-7%	-3%
Cc1ccc2c(CN3CCN(S(=O)(=O)c4ccccc4C(F)(F)F)CC3)cc(=O)oc2c1C	?	-17%	i	16µM*	22%
Cc1ccc(/C=C2\SC(=S)N(CCCC(=O)N3CCOCC3)C2=O)cc1	?	?	i	13µM*	?
COC(=O)c1c(NC(=O)c2ccco2)sc2c1CCC2	i	2%	i	14%	?
COCCC(=O)N1CCC(Oc2ccc(C(=O)NCCSC)cc2)CC1	i	-5%	i	-7%	-7%
O=C(Nc1cccc(-c2cn3ccccc3n2)c1)c1cnccn1	i	-6%	i	?	-3%
CCCCC(=O)NC(c1ccc(N(CC)CC)cc1)c1ccc2cccnc2c1O (stereo not drawn)	4.6µM*	?	?	?	?
Cc1ccc(CN2C(=O)NC(Cc3c[nH]c4ccccc34)C2=O)cc1 (stereo not drawn)	i	-6%	?	4%	-1%
CCN(CC(=O)Nc1ccc(NC(C)=O)cc1)C(=O)/C=C/c1cn(-c2ccccc2)nc1-c1ccc(C)cc1	i	-2%	i	8.2µM*	-4%
CN(C)S(=O)(=O)c1cccc(NC(=O)c2cccc(NS(=O)(=O)c3ccccc3)c2)c1	12µM*	-2%	?	-47%	20%
O=C(NCc1ccc2c(c1)OCO2)c1ccc(Cl)c(S(=O)(=O)NCc2ccccc2)c1	i	-1%	23µM*	?	?
CCCCn1c(SCC(=O)Nc2cc(C(F)(F)F)cc(C(F)(F)F)c2)nnc1C(CC)N(C)C (stereo not drawn)	i	?	15µM*	-28%	?
O=C(O)c1ccccc1N=Nc1ccc(O)cc1	i	1.2µM*	i	.	?
CCCCCOC(=O)Cc1c(O)c2ccccc2[nH]c1=O	i	-3%	i	16%	-1%
CCn1cc(C(=O)N[C@@H](C)C(=O)NCCCn2ccnc2)c(=O)c2cc3c(cc21)OCO3	i	?	?	8%	0%
Cc1cc(C)cc(C(=O)Nc2ccc(N3CCN(C(=O)c4ccco4)CC3)cc2)c1	.	?	.	21µM*	25%
Cc1ccc(S(=O)(=O)N2C[C@@H](C)[C@]3(C2)[C@H](O)[C@H](OC(=O)NC2CCCC2)C[C@H]2C(=O)N(c4ccccc4)C(=O)[C@H]23)cc1	i	.	i	.	.
CN(c1ccccc1)S(=O)(=O)c1cccc(NC(=O)CSc2nncn2C)c1	i	-8%	i	17%	-5%
CCc1nc(SCC(=O)Nc2ccccc2C)n[nH]1	i	?	i	11%	-2%
SMILES	KB-3-1 tox	SW480 rerep	KB-V1 cytotox	ELG1 DNA repair	MCF10A rerep
COc1cc(/C=N/Nc2nc3ccccc3s2)ccc1OC(=O)c1ccccc1F	?	?	?	?	21µM*
O=C(CSc1nc2ccccc2c(=O)n1CCCN1CCOCC1)NC12CC3CC(CC(C3)C1)C2	i	-23%	9.2µM*	8%	?
O=C(Nc1ccccc1N1CCCCC1)c1ccc(-c2cccc(Cl)c2)o1	i	1%	i	0%	16µM*
CCN(CC)S(=O)(=O)c1cc(C)ccc1SC	i	23µM*	i	15%	1%
OCCCN=C1CCCc2c1[nH]c1ccc(Cl)cc21	9.2µM*	-2%	1.5µM*	-1%	?
COc1ccc([C@H]2CC(=O)C=C(c3ccc(OC)c(F)c3)C2)cc1	i	-5%	i	?	-30%
COc1ccc(NC(=O)CSc2nnc(-c3ccncc3)n2-c2ccccc2)cc1	i	.	i	.	.
COc1cccc(OCC(=O)N(C)Cc2nc(-c3cccc(C)c3)no2)c1	i	-7%	23µM*	-15%	4%
COCCNC(=O)C1(C)CCN(Cc2ccccc2C#N)C1 (stereo not drawn)	i	.	i	.	.
COc1ccc(NC(=O)Cn2nnc(-c3ccc(CN4CCOCC4)cc3)n2)c(OC)c1	i	-2%	21µM*	-21%	9%
CCCn1cnc2c(SCCc3ccccc3)nc(N)nc21	i	-3%	i	.	?
Cc1ccccc1OCc1nnc(SCc2cc(=O)c3ccccc3[nH]2)n1C	i	.	i	.	.
COc1ccc(C(=O)NC(=S)NNC(=O)c2cnccn2)cc1	?	1%	i	?	6.5µM*
O=C(Cn1nc2ccccc2n1)N/N=C/c1cc(Cl)cc([N+](=O)[O-])c1O	?	12µM*	i	?	?
Cc1cccc(NC(=O)C[n+]2ccc(N(C)C)cc2)c1	13µM*	3%	i	-22%	?
CC(C(=O)c1ccc(-c2ccccc2)cc1)[n+]1ccccc1 (stereo not drawn)	?	1%	i	3%	19%
CSc1nnc(-c2sccc2OCc2ccc(C)cc2)n1C	?	?	18µM*	7%	?
CCc1nnc(NS(=O)(=O)c2ccc(NCc3cc(Br)ccc3O)cc2)s1	.	8%	.	22%	11%
Cc1ccc(NC(=O)c2cc(NC(=O)c3ccco3)ccc2N2CCOCC2)cc1Cl	i	-6%	?	16µM*	2%
Cc1sc2ncnc(N3CCC(C(=O)NNC(=O)COc4ccccc4Cl)CC3)c2c1C	i	4%	?	?	4.1µM*
COc1ccc(NS(=O)(=O)c2ccc3oc(SC)nc3c2)cc1	?	-3%	?	-19%	?
Cc1ccc(S(=O)(=O)N(C)C[C@@H]2Oc3ccc(NC(=O)CCC(F)(F)F)cc3CC(=O)N([C@@H](C)CO)C[C@@H]2C)cc1	?	3.7µM*	i	0%	3.7µM*
